Compounds without any hit were thinned out: in the full panel of roughly 83,000, 20% have a hit.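 Percent growth is the endpoint: 0 to 100 indicates growth inhibition (40 means 60% inhibition), 0 means no net growth, and negative values indicate cell death.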 A number with no mark means an inactive call. Calls of active or inactive are those of the source. The calls were made as follows: active = growth percent below 10; inactive = the rest.

The results in this text go back to PubChem BioAssay (NCI).

Test systems include T-47D breast; BT-549 breast; MDA-MB-435 melanoma; SW-620 colon; HCC-2998 colon; KM12 colon; MCF7 breast; HCT-116 colon.
Common to all, as to experiment: NCI-60 one-dose screen, 48 h (100 = growth as untreated, 0 = no growth, -100 = all killed)
What all share (conditions): 10 µM unless noted

For the compound `Clc1ccc(OCc2nc(-c3ccccc3)n[nH]2)c(Cl)c1`, the growth was 95.6% in the assay with T-47D breast; 100% in the assay on BT-549 breast; 97.7% with MDA-MB-435 melanoma; 97% in the assay on SW-620 colon; 99.8% in the assay with HCC-2998 colon; 101% with KM12 colon.

As for `Nc1n[nH]c2cccc(C#Cc3cccc(NC(=O)c4cccc(C(F)(F)F)c4)c3)c12`, the growth is 25.3% in the assay with T-47D breast; 46.2% with BT-549 breast; 30.1% in the assay on MDA-MB-435 melanoma; 39.9% in the assay on MCF7 breast; 9.05% (active) in the assay with HCT-116 colon; 26.2% in the assay on HCC-2998 colon. The growth in the assay on KM12 colon is 38.5%.

For the compound `CCc1c2cc(Cl)ccc2n2cc(Cc3ccccc3)[nH]c(=O)c12`, the growth in the assay on T-47D breast is 104%; in the assay on BT-549 breast, 101%; in the assay on MDA-MB-435 melanoma it was 102%; in the assay on SW-620 colon, 99.4%; in the assay on HCC-2998 colon it was 97.1%; with KM12 colon, 98%.

For `COc1cc(/C=C\c2cc(/C=C\c3ccc(O)c(OC)c3)n(C(=O)CNc3ccccc3OC)n2)ccc1O`, the growth with T-47D breast was 91.8%; in the assay with BT-549 breast it was 66%; in the assay with MDA-MB-435 melanoma it was 6.34% (active); in the assay with SW-620 colon, 36.4%; in the assay on HCC-2998 colon, 112%; in the assay with KM12 colon, 46.2%.

For the compound `CC(NCCC(c1ccccc1)c1ccccc1)c1ccccc1` (centres undefined), the growth in the assay on T-47D breast is 109%; in the assay with BT-549 breast, 83.1%; in the assay with MDA-MB-435 melanoma, 27%; in the assay with MCF7 breast it was 74.8%; with HCT-116 colon, 42.8%; with HCC-2998 colon it was -31.1% (active). Further, in the assay on KM12 colon, the growth was 41.5%.

Regarding `COc1ccc(-c2cc(-c3nnc(SC/C(=N\O)c4ccccc4)n3-c3ccccc3)c3ccccc3n2)cc1`, the growth in the assay on T-47D breast is 106%; in the assay on BT-549 breast it was 108%; in the assay with MDA-MB-435 melanoma, 108%; with SW-620 colon, 102%; with HCC-2998 colon it was 103%; with KM12 colon, 98.9%.

Consider `CC(=O)O[C@@H]1[C@@H](OC(C)=O)[C@H](OC(C)=O)CO[C@H]1Nc1cccc2ccccc12`, for which the growth in the assay with T-47D breast is 86.6%; with BT-549 breast it was 89.1%; in the assay on MDA-MB-435 melanoma, 102%; with SW-620 colon, 98.4%; with HCC-2998 colon, 94.2%; with KM12 colon it was 84.2%.

Take `CN(C)CC/C=C1\c2ccccc2Sc2ccc(Cl)cc21`: the growth in the assay with T-47D breast was 70.7%; in the assay on BT-549 breast, 86.5%; with MDA-MB-435 melanoma, 36.2%; in the assay on MCF7 breast, 62.3%; in the assay with HCT-116 colon, 36.5%; in the assay on HCC-2998 colon, 27.4%. The growth with KM12 colon was 69.3%.

In the case of `COc1ccc(/C=C/C(=O)/C=C(/C=C/c2ccc(OC)c(OC)c2OC)OB(F)F)c(OC)c1OC`, the growth is 50.4% with T-47D breast; 31.4% with BT-549 breast; 0.716% (active) in the assay on MDA-MB-435 melanoma; 8% (active) with SW-620 colon; 59.2% in the assay on HCC-2998 colon; 22.8% in the assay with KM12 colon.

For the compound `C/C(=N\N=C1/SCC(=O)N1c1ccccc1)c1ccco1`, the growth with T-47D breast is 114%; with BT-549 breast, 127%; in the assay with MDA-MB-435 melanoma, 88.6%; in the assay with MCF7 breast, 53.7%; with HCT-116 colon, 92.7%; in the assay with HCC-2998 colon it was 109%. For the same compound, the growth with KM12 colon is 103%.

Consider `COc1ccc(C2CC(c3cc(Cl)c(C)cc3OC)=NN2c2ccc(S(N)(=O)=O)cc2)cc1OC` (centres undefined), for which the growth with T-47D breast is 77%; with BT-549 breast, 83.2%; in the assay with MDA-MB-435 melanoma it was 95.8%; with MCF7 breast, 80.4%; in the assay on HCT-116 colon, 56.7%; with HCC-2998 colon, 99.9%. Moreover, the growth in the assay with KM12 colon was 91.8%.

In the case of `c1ccc2nc(Cn3cc[n+](Cc4ccc5ccccc5n4)c3)ccc2c1`, the growth in the assay on T-47D breast is 29.8%; in the assay on BT-549 breast, 33.7%; in the assay on MDA-MB-435 melanoma it was 52.8%; in the assay on SW-620 colon, 77.8%; in the assay with HCC-2998 colon, 57.8%; with KM12 colon it was 48%.

For `COC(=O)c1oc2c(C(=O)/C=C/c3ccc(OC)cc3)c(OCCN3CCOCC3)ccc2c1C`, the growth in the assay on T-47D breast is 14%; in the assay on BT-549 breast it was -6.36% (active); in the assay with MDA-MB-435 melanoma it was 20%; with MCF7 breast, 10.5%; in the assay with HCT-116 colon, -73.9% (active); with HCC-2998 colon, 23.7%. For the same compound, in the assay with KM12 colon, the growth is -10.1% (active).

On to `O=C(Nc1ccc(-n2cc(-c3ccncc3)c(-c3ccc(O)c(Cl)c3)n2)cc1)c1cc(C(F)(F)F)cc(C(F)(F)F)c1`, for which the growth in the assay on T-47D breast is 60.7%; in the assay with BT-549 breast, 53.3%; in the assay on MDA-MB-435 melanoma it was 45.9%; in the assay on MCF7 breast, 58%; in the assay with HCT-116 colon, 40.3%; in the assay with HCC-2998 colon it was 83.6%. The growth in the assay on KM12 colon was 42.3%.

For `O=C(NCCNc1nccc(-c2c(-c3cccc(O)c3)nc3sccn23)n1)c1ccc(N2CCOCC2)c(C(F)(F)F)c1`, the growth is 60.1% in the assay with T-47D breast; 53.8% in the assay on BT-549 breast; 20.9% with MDA-MB-435 melanoma; 58.7% in the assay on MCF7 breast; 60.2% in the assay on HCT-116 colon; 106% in the assay with HCC-2998 colon. The growth in the assay with KM12 colon is 77.5%.

Take `O=c1c(-c2ccc3c(c2)OCO3)coc2c(CO)c(O)ccc12`: the growth in the assay with T-47D breast is 19.2%; in the assay on BT-549 breast it was -43% (active); with MDA-MB-435 melanoma it was 49.9%; with MCF7 breast it was 20.6%; with HCT-116 colon it was -8.96% (active); with HCC-2998 colon it was 4.46% (active). The growth in the assay on KM12 colon was 26.8%.

Consider `CS(=O)(=O)Nc1cccc(-c2ccc3ncnc(Nc4ccc(F)c(Cl)c4)c3c2)c1`, for which the growth was -21.7% (active) in the assay with T-47D breast; 35.4% in the assay on BT-549 breast; 38.7% in the assay with MDA-MB-435 melanoma; 15.3% in the assay on MCF7 breast; 16.1% in the assay with HCT-116 colon; 20.2% in the assay on HCC-2998 colon. For the same compound, the growth with KM12 colon is 21.6%.

`CC(/C=C/C=C(\C)[C@H](O)[C@H](C)C(=O)O[C@H]1C[C@H](C)C=C2C=C[C@@]3(C)O[C@@H](O)CC(=O)[C@]3(C)[C@H]21)=C\C=C\C(=O)O`: the growth in the assay on T-47D breast is -12.3% (active); in the assay on BT-549 breast, -21.5% (active); in the assay with MDA-MB-435 melanoma, 8.57% (active); in the assay with MCF7 breast, 3.12% (active); with HCT-116 colon, 2.2% (active); in the assay on HCC-2998 colon, 7.5% (active). In the assay with KM12 colon, the growth is 0.481% (active).
